PubChem BioAssay AID1159580 (chemical genetic matrix, 2015)
Values joined by “and” are separate entries in the source; they are usually repeats but may differ in a detail not shown here. Equal entries are not always repeated. Screen size: about 5,500 compounds; about 2,000 (36%) were called active. About 18% were inconclusive and are not listed. Rule as the data show it: active = normalized growth mostly below about 0.91 (no sharp cut-off); inconclusive = no clear call, values can overlap the other calls; inactive = mostly above about 0.92. The list shows a part of the results.

Assay: chemical genetic growth profiling, strain panel (AID 1159580);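 also: tested at 20 µM; growth read once vehicle control cultures reached saturation at 30 °C; 1 = growth at the plate median or of vehicle wells; lower values mean less growth of the strain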
Conditions: growth OD

Measured: normalized growth

CC1(C)NC(=O)N(c2ccc([N+](=O)[O-])c(C(F)(F)F)c2)C1=O
inactive: S. cerevisiae deletion strains, locus YJR075W, strain HOC1, stronger effect = lower value 1.01 | S. cerevisiae deletion strains, locus YKL009W, strain mrt4, stronger effect = lower value 0.969 | S. cerevisiae deletion strains, locus YKL068W, stronger effect = lower value 0.992 | S. cerevisiae deletion strains, locus YKL085W, strain MDH1 (second series), stronger effect = lower value 0.988 | S. cerevisiae deletion strains, locus YKL085W, strain MDH1, stronger effect = lower value 0.988 | S. cerevisiae deletion strains, locus YKL160W, strain elf1, stronger effect = lower value 0.988 | S. cerevisiae deletion strains, locus YKL190W, strain CNB1, stronger effect = lower value 1.01 | S. cerevisiae deletion strains, locus YKR001C, strain vps1, stronger effect = lower value 0.975 | S. cerevisiae deletion strains, locus YKR026C, strain gcn3, stronger effect = lower value 0.984 | S. cerevisiae deletion strains, locus YKR091W, strain srl3, stronger effect = lower value 0.989 | S. cerevisiae deletion strains, locus YLL001W, strain dnm1, stronger effect = lower value 0.986 | S. cerevisiae deletion strains, locus YLL026W, stronger effect = lower value 0.98 | S. cerevisiae deletion strains, locus YLL041C, strain sdh2, stronger effect = lower value 0.988 | S. cerevisiae deletion strains, locus YLR027C, strain aat2, stronger effect = lower value 0.986 | S. cerevisiae deletion strains, locus YLR039C, strain RIC1, stronger effect = lower value 0.984 | S. cerevisiae deletion strains, locus YLR058C, strain SHM2, stronger effect = lower value 1.02 | S. cerevisiae deletion strains, locus YLR102C, strain apc9, stronger effect = lower value 0.965 | S. cerevisiae deletion strains, locus YLR113W, strain HOG1, stronger effect = lower value 1.03 | S. cerevisiae deletion strains, locus YLR221C, strain rsa3, stronger effect = lower value 0.98 | S. cerevisiae deletion strains, locus YLR258W, strain gsy2, stronger effect = lower value 0.984 | S. cerevisiae deletion strains, locus YLR262C, strain YPT6 (second series), stronger effect = lower value 0.94 | S. cerevisiae deletion strains, locus YLR262C, strain YPT6, stronger effect = lower value 0.988 | S. cerevisiae deletion strains, locus YLR268W, strain sec22, stronger effect = lower value 0.974 | S. cerevisiae deletion strains, locus YLR320W, strain mms22, stronger effect = lower value 0.995 | S. cerevisiae deletion strains, locus YLR330W, strain CHS5, stronger effect = lower value 1.01 | S. cerevisiae deletion strains, locus YLR342W, strain FKS1 (second series), stronger effect = lower value 1.03 | S. cerevisiae deletion strains, locus YLR342W, strain FKS1, stronger effect = lower value 0.983 | S. cerevisiae deletion strains, locus YLR357W, strain rsc2, stronger effect = lower value 0.98 | S. cerevisiae deletion strains, locus YLR370C, strain arc18, stronger effect = lower value 0.971 | S. cerevisiae deletion strains, locus YLR371W, strain rom2, stronger effect = lower value 0.98 | S. cerevisiae deletion strains, locus YLR384C, strain iki3, stronger effect = lower value 0.989 | S. cerevisiae deletion strains, locus YLR418C, strain cdc73, stronger effect = lower value 0.942 | S. cerevisiae deletion strains, locus YML016C, strain PPZ1, stronger effect = lower value 1.02 | S. cerevisiae deletion strains, locus YML032C, strain rad52, stronger effect = lower value 0.986 | S. cerevisiae deletion strains, locus YML120C, strain ndi1, stronger effect = lower value 0.991 | S. cerevisiae deletion strains, locus YML124C, strain tub3, stronger effect = lower value 0.981 | S. cerevisiae deletion strains, locus YMR058W, strain fet3, stronger effect = lower value 0.987 | S. cerevisiae deletion strains, locus YMR078C, strain ctf18, stronger effect = lower value 0.988 | S. cerevisiae deletion strains, locus YMR125W, strain sto1, stronger effect = lower value 0.972 | S. cerevisiae deletion strains, locus YMR129W, stronger effect = lower value 0.986 | S. cerevisiae deletion strains, locus YMR205C, strain PFK2, stronger effect = lower value 0.972 | S. cerevisiae deletion strains, locus YMR223W, strain ubp8, stronger effect = lower value 0.983 | S. cerevisiae deletion strains, locus YMR231W, strain pep5, stronger effect = lower value 0.981 | S. cerevisiae deletion strains, locus YMR263W, strain SAP30, stronger effect = lower value 1 | S. cerevisiae deletion strains, locus YMR307W, strain GAS1, stronger effect = lower value 1.01 and 0.988 | S. cerevisiae deletion strains, locus YNL067W, strain RPL9B, stronger effect = lower value 0.987 | S. cerevisiae deletion strains, locus YNL071W, strain lat1, stronger effect = lower value 0.996 | S. cerevisiae deletion strains, locus YNL128W, strain TEP1, stronger effect = lower value 1 | S. cerevisiae deletion strains, locus YNL153C, strain GIM3, stronger effect = lower value 1.01 | S. cerevisiae deletion strains, locus YNL175C, strain NOP13, stronger effect = lower value 0.979 | S. cerevisiae deletion strains, locus YNL183C, strain NPR1, stronger effect = lower value 0.946 | S. cerevisiae deletion strains, locus YNL197C, strain WHI3, stronger effect = lower value 0.968 | S. cerevisiae deletion strains, locus YNL209W, strain ssb2, stronger effect = lower value 0.988 | S. cerevisiae deletion strains, locus YNL224C, strain SQS1, stronger effect = lower value 0.991 | S. cerevisiae deletion strains, locus YNL233W, strain BNI4, stronger effect = lower value 1.01 | S. cerevisiae deletion strains, locus YNL248C, strain rpa49, stronger effect = lower value 0.98 | S. cerevisiae deletion strains, locus YNL250W, strain rad50, stronger effect = lower value 0.987 | S. cerevisiae deletion strains, locus YNL271C, strain bni1, stronger effect = lower value 0.966 | S. cerevisiae deletion strains, locus YNL298W, strain CLA4, stronger effect = lower value 0.975 | S. cerevisiae deletion strains, locus YNL307C, strain MCK1, stronger effect = lower value 0.98 | S. cerevisiae deletion strains, locus YNL322C, strain KRE1 (second series), stronger effect = lower value 0.991 | S. cerevisiae deletion strains, locus YNL322C, strain KRE1, stronger effect = lower value 1.01 and 0.995 | S. cerevisiae deletion strains, locus YNR049C, strain mso1, stronger effect = lower value 0.984 | S. cerevisiae deletion strains, locus YNR052C, strain pop2, stronger effect = lower value 0.977 | S. cerevisiae deletion strains, locus YOL006C, strain TOP1, stronger effect = lower value 0.959 | S. cerevisiae deletion strains, locus YOL012C, strain htz1 0.756 | S. cerevisiae deletion strains, locus YOL147C, strain pex11, stronger effect = lower value 0.976 | S. cerevisiae deletion strains, locus YOR001W, strain rrp6, stronger effect = lower value 0.989 | S. cerevisiae deletion strains, locus YOR061W, strain CKA2, stronger effect = lower value 1.01 | S. cerevisiae deletion strains, locus YOR069W, strain VPS5, stronger effect = lower value 1.01 | S. cerevisiae deletion strains, locus YOR070C, strain gyp1, stronger effect = lower value 0.987 | S. cerevisiae deletion strains, locus YOR080W, strain dia2, stronger effect = lower value 0.987 | S. cerevisiae deletion strains, locus YOR083W, strain WHI5 (second series), stronger effect = lower value 0.979 | S. cerevisiae deletion strains, locus YOR083W, strain WHI5, stronger effect = lower value 0.99 | S. cerevisiae deletion strains, locus YOR106W, strain vam3, stronger effect = lower value 0.981 | S. cerevisiae deletion strains, locus YOR136W, strain idh2, stronger effect = lower value 0.977 | S. cerevisiae deletion strains, locus YOR144C, strain elg1, stronger effect = lower value 0.976 | S. cerevisiae deletion strains, locus YOR184W, strain ser1, stronger effect = lower value 0.975 | S. cerevisiae deletion strains, locus YOR231W, strain MKK1, stronger effect = lower value 1.01 | S. cerevisiae deletion strains, locus YOR265W, strain rbl2, stronger effect = lower value 0.987 | S. cerevisiae deletion strains, locus YOR270C, strain vph1, stronger effect = lower value 0.974 | S. cerevisiae deletion strains, locus YOR290C, strain snf2, stronger effect = lower value 0.996 | S. cerevisiae deletion strains, locus YOR316C, strain cot1, stronger effect = lower value 0.99 | S. cerevisiae deletion strains, locus YPL051W, strain arl3, stronger effect = lower value 0.985 | S. cerevisiae deletion strains, locus YPL055C, strain LGE1, stronger effect = lower value 1.01 and 0.996 | S. cerevisiae deletion strains, locus YPL078C, strain atp4, stronger effect = lower value 0.978 | S. cerevisiae deletion strains, locus YPL106C, strain sse1, stronger effect = lower value 0.962 | S. cerevisiae deletion strains, locus YPL240C, strain hsp82, stronger effect = lower value 0.987 | S. cerevisiae deletion strains, locus YPL241C, strain CIN2, stronger effect = lower value 1.01 and 0.997 | S. cerevisiae deletion strains, locus YPL256C, strain CLN2, stronger effect = lower value 0.996 | S. cerevisiae deletion strains, locus YPR119W, strain clb2, stronger effect = lower value 0.969 | S. cerevisiae deletion strains, locus YPR141C, strain kar3, stronger effect = lower value 0.99 | S. cerevisiae deletion strains, locus YPR163C, strain tif3, stronger effect = lower value 0.979 | S. cerevisiae deletion strains, locus YPR167C, strain met16, stronger effect = lower value 0.975 | S. cerevisiae deletion strains, strain wtn01, stronger effect = lower value 0.969 | S. cerevisiae strains, strain wild type, stronger effect = lower value 1
